The structures appear in SMILES notation.

For assay [1], the target named is Serine/threonine-protein kinase pim-2 (Homo sapiens) (UniProt Q9P1W9). As to conditions: at 1 µM.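 Further: each value is a mean of the inhibition measurements against the kinase.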
The target of assay [2] is Serine/threonine-protein kinase pim-3 (Homo sapiens) (UniProt Q86V86). As to conditions: at 0.1 µM.
Assay [3] shares this target. As to conditions: at 1 µM.
Assay [4] concerns the target T1, MAP kinase-activated protein kinase 5 (Homo sapiens) (UniProt Q8IW41).
T1 sequence (whole entry): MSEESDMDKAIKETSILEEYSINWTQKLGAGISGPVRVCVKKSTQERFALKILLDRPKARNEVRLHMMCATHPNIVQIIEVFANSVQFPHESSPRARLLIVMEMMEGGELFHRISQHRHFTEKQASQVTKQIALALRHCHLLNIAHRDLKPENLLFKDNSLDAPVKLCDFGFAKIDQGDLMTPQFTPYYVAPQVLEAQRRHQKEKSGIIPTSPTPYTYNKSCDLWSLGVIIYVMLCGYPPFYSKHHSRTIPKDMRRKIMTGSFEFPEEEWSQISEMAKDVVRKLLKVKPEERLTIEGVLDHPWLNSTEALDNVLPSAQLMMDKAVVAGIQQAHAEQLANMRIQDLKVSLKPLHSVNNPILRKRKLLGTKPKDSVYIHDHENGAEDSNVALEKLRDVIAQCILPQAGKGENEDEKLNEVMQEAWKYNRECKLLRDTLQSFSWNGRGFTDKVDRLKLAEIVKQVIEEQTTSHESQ
As to conditions: at 0.1 µM.

The target in assay [5] is T1, MAP kinase-activated protein kinase 5 (Homo sapiens). As to conditions: at 1 µM.
In assay [6] the target is Serine/threonine-protein kinase SIK1 (Homo sapiens) (UniProt P57059). The conditions noted are these: at 0.1 µM.
Assay [7] has the same target. As to conditions: at 1 µM.
The target in assay [8] is Serine/threonine-protein kinase SIK2 (Homo sapiens) (UniProt Q9H0K1). The conditions noted are these: at 0.1 µM.
Assay [9] has the same target. The conditions noted are these: at 1 µM.
Assay [10] addresses T2, Serine/threonine-protein kinase TBK1 (Homo sapiens) (UniProt Q9UHD2).
T2 sequence (whole entry): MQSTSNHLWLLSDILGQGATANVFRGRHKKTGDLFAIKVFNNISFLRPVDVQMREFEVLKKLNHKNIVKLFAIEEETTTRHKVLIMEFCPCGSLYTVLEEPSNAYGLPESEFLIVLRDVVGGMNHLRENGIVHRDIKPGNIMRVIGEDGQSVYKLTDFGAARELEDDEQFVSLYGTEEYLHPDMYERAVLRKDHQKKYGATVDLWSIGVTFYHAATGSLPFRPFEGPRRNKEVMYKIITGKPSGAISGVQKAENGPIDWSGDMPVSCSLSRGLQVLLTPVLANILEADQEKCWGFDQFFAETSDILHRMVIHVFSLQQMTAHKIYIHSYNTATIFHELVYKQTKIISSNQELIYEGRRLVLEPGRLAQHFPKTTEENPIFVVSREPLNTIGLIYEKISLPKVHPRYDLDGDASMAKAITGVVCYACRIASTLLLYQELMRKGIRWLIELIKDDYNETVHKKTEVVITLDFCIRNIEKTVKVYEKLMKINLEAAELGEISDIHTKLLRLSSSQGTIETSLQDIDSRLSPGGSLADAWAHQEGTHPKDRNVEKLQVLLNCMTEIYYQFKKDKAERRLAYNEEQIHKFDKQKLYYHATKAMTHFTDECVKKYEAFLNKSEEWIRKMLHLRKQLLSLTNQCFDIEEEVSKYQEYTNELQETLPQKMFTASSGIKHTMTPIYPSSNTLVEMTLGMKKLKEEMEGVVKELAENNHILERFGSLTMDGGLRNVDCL
As to conditions: at 0.1 µM.

For assay [11], the target named is T2, Serine/threonine-protein kinase TBK1 (Homo sapiens). The conditions noted are these: at 1 µM.
For assay [12], the target named is T3, Testis-specific serine/threonine-protein kinase 1 (Homo sapiens) (UniProt Q9BXA7).
T3 sequence (whole entry): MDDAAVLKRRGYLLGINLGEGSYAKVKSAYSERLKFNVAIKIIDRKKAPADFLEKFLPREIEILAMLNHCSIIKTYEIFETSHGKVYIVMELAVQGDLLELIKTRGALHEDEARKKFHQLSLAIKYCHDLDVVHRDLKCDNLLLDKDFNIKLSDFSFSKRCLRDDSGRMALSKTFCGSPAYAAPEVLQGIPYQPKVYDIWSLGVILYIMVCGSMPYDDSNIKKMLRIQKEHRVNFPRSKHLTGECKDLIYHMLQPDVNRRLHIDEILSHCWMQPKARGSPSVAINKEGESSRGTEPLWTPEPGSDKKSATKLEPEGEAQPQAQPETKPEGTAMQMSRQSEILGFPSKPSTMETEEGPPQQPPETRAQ
The conditions noted are these: at 0.1 µM.

The target of assay [13] is T3, Testis-specific serine/threonine-protein kinase 1 (Homo sapiens). As to conditions: at 1 µM.
In assay [14] the target is T4, Testis-specific serine/threonine-protein kinase 2 (Homo sapiens) (UniProt Q96PF2).
T4 sequence (whole entry): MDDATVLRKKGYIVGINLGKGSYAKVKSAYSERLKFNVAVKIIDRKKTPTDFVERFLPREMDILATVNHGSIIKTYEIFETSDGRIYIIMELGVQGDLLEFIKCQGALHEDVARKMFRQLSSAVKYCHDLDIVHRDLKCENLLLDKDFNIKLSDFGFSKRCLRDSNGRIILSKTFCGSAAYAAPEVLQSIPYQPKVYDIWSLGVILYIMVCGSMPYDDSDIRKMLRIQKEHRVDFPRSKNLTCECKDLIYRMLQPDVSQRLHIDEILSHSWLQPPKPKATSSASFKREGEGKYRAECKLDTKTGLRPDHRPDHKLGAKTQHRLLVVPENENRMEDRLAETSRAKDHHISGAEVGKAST
As to conditions: at 0.1 µM.

The target in assay [15] is T4, Testis-specific serine/threonine-protein kinase 2 (Homo sapiens). As to conditions: at 1 µM.
Assay [16] concerns the target Casein kinase I isoform alpha (Homo sapiens) (UniProt P48729). The conditions noted are these: at 0.1 µM.
The target is the same in assay [17]. The conditions noted are these: at 1 µM.
In assay [18] the target is Casein kinase I isoform gamma-1 (Homo sapiens) (UniProt Q9HCP0). The conditions noted are these: at 0.1 µM.
The target is the same in assay [19]. The conditions noted are these: at 1 µM.
Assay [20] deals with Casein kinase I isoform gamma-2 (Homo sapiens) (UniProt P78368). As to conditions: at 0.1 µM.
Sequence of Casein kinase I isoform gamma-2 (Homo sapiens) (P78368 whole entry, looked up, canonical isoform): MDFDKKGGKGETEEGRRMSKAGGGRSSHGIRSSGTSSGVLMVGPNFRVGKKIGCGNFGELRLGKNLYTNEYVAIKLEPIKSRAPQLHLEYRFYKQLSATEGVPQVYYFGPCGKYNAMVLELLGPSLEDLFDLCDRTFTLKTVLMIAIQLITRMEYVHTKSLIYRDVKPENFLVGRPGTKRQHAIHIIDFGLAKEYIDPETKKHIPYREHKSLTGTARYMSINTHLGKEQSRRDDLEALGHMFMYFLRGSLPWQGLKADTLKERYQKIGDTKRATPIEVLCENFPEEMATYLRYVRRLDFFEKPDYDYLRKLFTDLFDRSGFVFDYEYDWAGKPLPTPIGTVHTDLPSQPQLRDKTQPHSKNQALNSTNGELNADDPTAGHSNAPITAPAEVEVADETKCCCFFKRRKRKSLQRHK

Sequence of Serine/threonine-protein kinase SIK2 (Homo sapiens) (Q9H0K1 whole entry, looked up): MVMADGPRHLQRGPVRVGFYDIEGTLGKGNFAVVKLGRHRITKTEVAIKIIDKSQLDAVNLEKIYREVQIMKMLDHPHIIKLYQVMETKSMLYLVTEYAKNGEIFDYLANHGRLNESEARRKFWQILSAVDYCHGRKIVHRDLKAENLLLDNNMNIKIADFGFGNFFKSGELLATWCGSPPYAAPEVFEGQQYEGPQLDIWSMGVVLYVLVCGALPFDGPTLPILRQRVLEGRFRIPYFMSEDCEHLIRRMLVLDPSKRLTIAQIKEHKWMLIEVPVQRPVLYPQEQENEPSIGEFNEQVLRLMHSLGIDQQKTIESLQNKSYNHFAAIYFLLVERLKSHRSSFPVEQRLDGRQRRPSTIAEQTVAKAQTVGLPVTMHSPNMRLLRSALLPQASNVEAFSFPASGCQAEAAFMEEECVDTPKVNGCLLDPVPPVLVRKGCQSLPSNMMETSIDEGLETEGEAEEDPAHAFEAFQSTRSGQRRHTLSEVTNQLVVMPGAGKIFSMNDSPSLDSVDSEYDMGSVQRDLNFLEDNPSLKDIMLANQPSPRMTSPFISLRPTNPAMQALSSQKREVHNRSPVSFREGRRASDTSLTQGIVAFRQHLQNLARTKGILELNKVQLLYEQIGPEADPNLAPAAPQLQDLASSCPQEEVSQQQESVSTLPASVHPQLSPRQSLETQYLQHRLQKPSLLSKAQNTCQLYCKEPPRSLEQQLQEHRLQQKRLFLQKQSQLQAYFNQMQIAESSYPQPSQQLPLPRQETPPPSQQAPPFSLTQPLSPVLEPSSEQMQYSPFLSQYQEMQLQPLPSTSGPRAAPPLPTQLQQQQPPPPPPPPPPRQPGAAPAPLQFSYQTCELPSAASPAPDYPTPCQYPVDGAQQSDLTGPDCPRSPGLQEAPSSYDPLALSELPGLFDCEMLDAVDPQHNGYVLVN
Sequence of Casein kinase I isoform alpha (Homo sapiens) (P48729 2-337 limits assumed): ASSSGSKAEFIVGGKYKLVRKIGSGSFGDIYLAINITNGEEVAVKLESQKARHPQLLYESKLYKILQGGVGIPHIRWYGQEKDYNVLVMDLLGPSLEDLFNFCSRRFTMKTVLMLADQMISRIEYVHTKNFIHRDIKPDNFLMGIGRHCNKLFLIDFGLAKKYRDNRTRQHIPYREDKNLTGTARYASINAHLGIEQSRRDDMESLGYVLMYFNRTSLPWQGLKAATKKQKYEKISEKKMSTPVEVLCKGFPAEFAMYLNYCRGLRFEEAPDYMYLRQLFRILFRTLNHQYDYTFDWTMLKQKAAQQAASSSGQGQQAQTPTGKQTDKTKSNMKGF
Sequence of Serine/threonine-protein kinase SIK1 (Homo sapiens) (P57059 whole entry): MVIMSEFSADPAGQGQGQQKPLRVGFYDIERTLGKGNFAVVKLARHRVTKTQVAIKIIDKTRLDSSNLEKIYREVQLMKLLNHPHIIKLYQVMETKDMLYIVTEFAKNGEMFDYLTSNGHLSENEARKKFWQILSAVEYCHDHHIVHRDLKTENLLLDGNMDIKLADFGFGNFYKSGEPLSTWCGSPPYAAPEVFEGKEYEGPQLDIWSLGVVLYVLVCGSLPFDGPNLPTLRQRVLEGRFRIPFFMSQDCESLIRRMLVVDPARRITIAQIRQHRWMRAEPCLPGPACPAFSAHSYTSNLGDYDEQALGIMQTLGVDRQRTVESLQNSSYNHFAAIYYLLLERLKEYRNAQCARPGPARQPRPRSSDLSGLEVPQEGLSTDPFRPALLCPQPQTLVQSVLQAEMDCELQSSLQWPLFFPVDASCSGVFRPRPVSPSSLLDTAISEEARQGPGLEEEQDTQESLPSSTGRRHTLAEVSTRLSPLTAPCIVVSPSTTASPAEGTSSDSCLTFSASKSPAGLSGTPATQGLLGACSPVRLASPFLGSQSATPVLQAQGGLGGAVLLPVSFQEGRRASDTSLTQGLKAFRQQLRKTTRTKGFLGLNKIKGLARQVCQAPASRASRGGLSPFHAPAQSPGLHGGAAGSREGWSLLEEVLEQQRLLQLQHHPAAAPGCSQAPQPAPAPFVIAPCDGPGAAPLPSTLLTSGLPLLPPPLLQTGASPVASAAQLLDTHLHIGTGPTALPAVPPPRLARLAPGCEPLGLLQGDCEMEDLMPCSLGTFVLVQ
Sequence of Serine/threonine-protein kinase pim-2 (Homo sapiens) (Q9P1W9 whole entry, looked up): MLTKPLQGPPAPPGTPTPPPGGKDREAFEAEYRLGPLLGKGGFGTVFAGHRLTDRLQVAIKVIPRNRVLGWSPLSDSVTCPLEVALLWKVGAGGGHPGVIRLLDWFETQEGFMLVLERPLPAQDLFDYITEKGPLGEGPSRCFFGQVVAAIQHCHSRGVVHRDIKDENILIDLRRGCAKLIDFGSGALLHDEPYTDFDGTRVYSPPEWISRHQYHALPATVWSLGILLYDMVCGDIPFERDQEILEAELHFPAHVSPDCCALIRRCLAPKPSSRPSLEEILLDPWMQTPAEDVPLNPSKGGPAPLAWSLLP
Sequence of Casein kinase I isoform gamma-1 (Homo sapiens) (Q9HCP0 whole entry, looked up, canonical isoform): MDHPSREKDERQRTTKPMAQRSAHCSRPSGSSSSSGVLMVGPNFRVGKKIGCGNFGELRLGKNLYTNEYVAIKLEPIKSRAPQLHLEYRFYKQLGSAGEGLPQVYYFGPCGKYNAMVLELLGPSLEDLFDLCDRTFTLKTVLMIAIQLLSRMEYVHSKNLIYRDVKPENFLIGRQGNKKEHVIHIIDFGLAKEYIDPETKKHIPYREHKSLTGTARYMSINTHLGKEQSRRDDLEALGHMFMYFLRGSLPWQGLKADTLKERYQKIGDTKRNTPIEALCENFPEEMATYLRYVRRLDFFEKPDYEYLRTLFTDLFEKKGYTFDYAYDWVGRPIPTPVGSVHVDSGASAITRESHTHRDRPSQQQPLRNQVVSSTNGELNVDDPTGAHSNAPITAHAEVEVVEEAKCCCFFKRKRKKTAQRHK

`CCN(CC)Cc1ccc(Nc2nccc(-c3cnn4ncccc34)n2)cc1`: the inhibition (as a rule, the drop in the measured response relative to a control, in per cent) was -0.59% in assay [1]; 6.38% in assay [2]; 37.2% in assay [3]; 1.44% in assay [4]; 2.13% in assay [5]; 2.61% in assay [6]. Moreover, the inhibition in assay [7] stood at 24.1%; in [8] it was 10.8%; in assay [9] it was 47.2%; in assay [10], 5.04%; in assay [11], 12.3%; in [12], 5.5%. Besides, the inhibition stood at 26.5% in [13]; 0.81% in assay [14]; 2.16% in assay [15]; 15.2% in assay [16]; 54.3% in [17]; 2.36% in [18]. Further, the inhibition in assay [19] stood at 6.01%; in [20], 1.79%.

With `Cc1ccc(C(=O)NC2CCC2)cc1-c1ccc(C(=O)NCC2CC2)cc1`, the inhibition in assay [1] was -0.13%; in assay [2], -0.5%; in [3], 0.14%; in assay [4], 0.63%; in [5], -0.21%; in [6], 6.34%. Further, the inhibition in assay [7] is 3.12%; in [8] it was 1.33%; in assay [9], 0.45%; in assay [10] it was 1.61%; in assay [11] it was 2.24%; in assay [12], 2.11%. Also, the inhibition in assay [13] was 1.32%; in assay [14], 0.09%; in [15], -0.03%; in assay [16], 3.36%; in [17], 6.49%; in [18], 2.64%. Besides, the inhibition in assay [19] amounted to 3.13%; in assay [20], 1.72%.

With `COc1ccc2cc(-c3c(-c4ccncc4)nc(-c4ccc(S(C)(=O)=O)cc4C)n3C)ccc2c1`, the inhibition in [1] turned out to be 4.18%; in [2] it was 4.87%; in assay [3], 3.73%; in [4], 1.38%; in assay [5], 2.64%; in [6], 5.28%. Moreover, the inhibition was 9.27% in [7]; 3.7% in [8]; 10.8% in [9]; 2.5% in assay [10]; 5.22% in assay [11]; 4.54% in [12]. Further, the inhibition worked out at 6.64% in assay [13]; 2.43% in assay [14]; 3.81% in assay [15]; 2.38% in assay [16]; 4% in assay [17]; 3.35% in assay [18]. Further, the inhibition in [19] was determined as 4.23%; in [20] it was 2.92%.

As to `COc1cccc(/C=N/Nc2ncnc3c2cnn3-c2cccc(OC)c2)c1`, the inhibition is -0.53% in assay [1]; 0.38% in assay [2]; 0.16% in assay [3]; 0.99% in assay [4]; 1.08% in assay [5]; 5.07% in assay [6]. In addition, the inhibition in assay [7] turned out to be 8.61%; in [8], 5.87%; in assay [9], 6.63%; in assay [10], 3.28%; in assay [11] it was 1.31%; in assay [12], 3.46%. The inhibition amounted to 3.86% in assay [13]; 2.47% in [14]; 1.38% in assay [15]; 3.37% in assay [16]; 6.05% in assay [17]; 2.82% in assay [18]. Further, the inhibition in assay [19] was found to be 3.51%; in [20], 3.16%.

Take `CCC(=O)Nc1ccc(C)c(-c2ccc(C(=O)NCC3CC3)cc2)c1`: the inhibition in assay [1] was 0.38%; in assay [2], 0.17%; in [3] it was 0.73%; in assay [4], 0.96%; in assay [5], 0.76%; in assay [6], 4.61%. Also, the inhibition in assay [7] came to 5.28%; in [8] it was 4.06%; in assay [9] it was 6.63%; in assay [10] it was 2.36%; in [11], 2.69%; in assay [12], 3.66%. The inhibition in assay [13] was found to be 3.59%; in assay [14], 1.6%; in assay [15] it was 1.74%; in assay [16], 2.53%; in assay [17], 3.41%; in assay [18] it was 2.54%. Further, the inhibition came to 3% in assay [19] and 2.3% in assay [20].

Take `Cc1nnc(-c2ccc(C)c(-c3ccc(C(=O)NCc4ccc(Cl)cc4)cc3)c2)o1`: the inhibition in [1] is -2.67%; in [2] it was 0.64%; in assay [3], 0.96%; in assay [4], 1.56%; in assay [5], 2.59%; in assay [6], 1.09%. For the same molecule, the inhibition in assay [7] amounted to 7.21%; in assay [8] it was 5.11%; in assay [9], 11.4%; in [10], 1.16%; in assay [11], 3.88%; in [12], 4.06%. The inhibition was found to be 4.33% in assay [13]; 1.65% in assay [14]; 3.27% in assay [15]; 2.79% in assay [16]; 4.63% in assay [17]; 0.71% in [18]. Besides, the inhibition is 2.06% in [19] and -1.05% in [20].

With `O=C1Nc2ccccc2/C1=C/Nc1ccc(-n2cncn2)cc1`, the inhibition in assay [1] came to 2.25%; in assay [2], 1.36%; in assay [3] it was 4.7%; in assay [4], 1.63%; in assay [5], 4.02%; in [6], 5.8%. The inhibition in [7] stood at 9.8%; in assay [8] it was 3.09%; in assay [9], 11.6%; in assay [10], 6.41%; in assay [11], 17.3%; in assay [12] it was 4.37%. The inhibition in [13] was 7.35%; in [14], 3.01%; in [15], 5.54%; in assay [16], 3.79%; in assay [17] it was 10.3%; in assay [18] it was 4.33%. In addition, the inhibition in [19] is 7.11%; in assay [20] it was 3.66%.
